The text below walks through data of PubChem BioAssay.

Calls of active or inactive are those of the source. Unless noted, no rule for the calls is given here.

Assay [1] concerns Wnt5a (protein binding on small-molecule microarray). Kind of assay: small molecules binding Wnt5a protein – biophysical, small-molecule microarray, 635/667 nm fluorescence, primary screen (AID 1142).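 Also: fluorescence read at 667 nm with signal to noise per printed feature.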 The following applies: 635 nm fluorescence, higher = more signal.
Assay [2] can be described thus: ATP-based viability of Huh7 replicon cells – cell-based, CellTiter-Glo luminescence, basal, 48 h, cytotoxicity control for HCV replication inhibitor project, primary screen (AID 1143).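 Also: Huh7 hepatoma cells carrying a hepatitis C replication reporter with no stimulus; test concentration not given here.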 Conditions: higher = more signal, called active from +8 up or from −8 down. (In general: A replicon is a self-replicating genome or part of one, used to study replication in cells.)
The nature of assay [3]: Pseudomonas biofilm growth suppression – PAO1 strain, BacTiter-Glo luminescence, LB-PBS, primary screen (AID 1144). The following applies: P. aeruginosa PAO1 biofilm, 12 h, higher = more signal.
Assay [4] is described as follows: basal CRE-LacZ reporter activity in PC12 – cell-based, unstimulated, primary screen (AID 1145). Conditions: no forskolin, luminescence, 4.5 h, higher = more signal, called active from +8 up or from −8 down.
The nature of assay [5]: forskolin-driven CRE-LacZ activity in PC12 – cell-based, CRE-LacZ reporter, forskolin-stimulated, primary screen (AID 1146).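 Also: PC12 cells with 6xCRE LacZ reporter stimulated by forskolin 10 µM; beta-galactosidase reporter signal reflecting CREB driven transcription.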 Conditions: luminescence, 4.5 h, higher = more signal, called active from +8 up or from −8 down.
Assay [6] has as its target Streptavidin (Streptomyces avidinii) (UniProt P22629). Briefly: compounds binding control protein streptavidin – biophysical, small-molecule microarray, 635/667 nm fluorescence, artefact control for SMM compound annotation, primary screen (AID 1147).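 Also: signal reflects streptavidin binding to arrayed compounds as a control protein.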 Conditions: higher = more signal.
Assay [7] in a line: probe aInhba binding on compound microarray – biochemical, small-molecule microarray, 635/667 nm fluorescence, primary screen (AID 1148).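 Also: score merges 667nm spot fluorescence with signal-to-noise for antibody binding to printed compounds.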 Conditions: higher = more signal.
Assay [8] deals with Torsin-1A (Homo sapiens) (UniProt O14656). Briefly: TOR1A wild-type binding on microarray – cell lysate, small-molecule microarray, lysate, 635/667 nm, primary screen (AID 1149). Conditions: COS7 hTOR1A-WT lysate, 635 nm fluorescence, higher = more signal.
The target is the same in assay [9]. Kind of assay: torsin A mutant lysate binding on microarrays – cell lysate, small-molecule microarray, COS7 lysate, 635/667 nm fluorescence, primary screen (AID 1150).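 Also: score pools 667 nm emission and signal to noise measuring lysate protein binding.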 The following applies: COS7 hTOR1A mutant lysate, 635 nm fluorescence, higher = more signal.
Assay [10] relates to Sonic hedgehog protein (Shh). Briefly: Sonic hedgehog microarray binding compounds – biochemical, small-molecule microarray, 635/667 nm fluorescence, primary screen (AID 1151).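 Also: Shh protein binding to compounds spotted on small-molecule microarray slides; score combines spot fluorescence intensity with signal-to-noise across triplicate slides.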 Conditions: 635 nm fluorescence, higher = more signal.
Assay [11] in a line: optical density shifts of acrAB sulA E. coli – strain DRC41, OD650, 48 h, E. coli filamentation inducer project, primary screen (AID 1152).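 Also: E. coli MC1000 strain DRC41 lacking acrAB efflux pump and sulA.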 The following applies: higher = more signal, called active from +8 up or from −8 down.
Assay [12] is described as follows: probe aLefty1 binding on compound microarray – biochemical, small-molecule microarray, 635/667 nm fluorescence, primary screen (AID 1153).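 Also: score merges spot fluorescence with signal-to-noise ratio from the scanned slide images.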 The following applies: higher = more signal.
Assay [13] is described as follows: plasmodial surface anion channel blockers, osmotic lysis – cell-based, P. falciparum Indochina, OD700, 1 h, primary screen (AID 1154). Conditions: P. falciparum Indochina infected RBC osmotic lysis, higher = more signal, called active from +8 up or from −8 down.
A short description of assay [14]: plasmodial surface anion channel blockers, osmotic lysis – cell-based, P. falciparum Indochina, OD700, 2 h, primary screen (AID 1155).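 Also: lysis reports solute entry through the parasite surface anion channel PSAC.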 The following applies: P. falciparum Indochina infected erythrocytes, higher = more signal, called active from +8 up or from −8 down.
Assay [15] in a line: changes in parasitized red cell lysis, either direction – P. falciparum Indochina, OD700, 3 h, PSAC antagonist project, primary screen (AID 1156). Conditions: P. falciparum-infected erythrocytes, osmotic lysis, higher = more signal, called active from +8 up or from −8 down.
Assay [16] can be described thus: plasmodial surface anion channel blockers, osmotic lysis – cell-based, P. falciparum Indochina, OD700, 18 h, primary screen (AID 1157). Conditions: P. falciparum Indochina infected erythrocytes, osmotic lysis OD700, 18 h; higher = more signal, called active from +8 up or from −8 down.
A short description of assay [17]: S6 kinase pathway phospho-S6 level changes – cell-based, A549, cytoblot, luminescence, serum-stimulated, primary screen (AID 1158).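 Also: serum-stimulated A549 lung adenocarcinoma cells; signal is phosphorylated S6 detected by cytoblot immunostaining with HRP secondary.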 The following applies: 5 h, higher = more signal.
For assay [18], the target named is NADPH oxidase 2 (Homo sapiens) (UniProt P04839). Kind of assay: compounds shifting NOX2 Amplex Red fluorescence – cell-based, HEK293-NOX2, PMA-stimulated, NOX inhibitor project, primary screen (AID 1159). Also: test concentration not given here. The following applies: 45 min, higher = more signal, called active from +8 up or from −8 down.
Assay [19] addresses NADPH oxidase 4 (Homo sapiens) (UniProt Q9NPH5). Briefly: compounds shifting NOX4 Amplex Red fluorescence – cell-based, HEK293-NOX4, tetracycline-induced, NOX inhibitor project, primary screen (AID 1160). Conditions: HEK293-NOX4, Amplex Red H2O2 fluorescence, 45 min; higher = more signal, called active from +8 up or from −8 down.
The target in assay [20] is NADPH oxidase 5 (Homo sapiens) (UniProt Q96PH1). Briefly: compounds shifting NOX5 Amplex Red fluorescence – cell-based, HEK293-NOX5, NOX inhibitor project, primary screen (AID 1161). The following applies: HEK293-NOX5, ionomycin, 45 min, higher = more signal.
Sequence of NADPH oxidase 5 (Homo sapiens) (Q96PH1 whole entry, looked up): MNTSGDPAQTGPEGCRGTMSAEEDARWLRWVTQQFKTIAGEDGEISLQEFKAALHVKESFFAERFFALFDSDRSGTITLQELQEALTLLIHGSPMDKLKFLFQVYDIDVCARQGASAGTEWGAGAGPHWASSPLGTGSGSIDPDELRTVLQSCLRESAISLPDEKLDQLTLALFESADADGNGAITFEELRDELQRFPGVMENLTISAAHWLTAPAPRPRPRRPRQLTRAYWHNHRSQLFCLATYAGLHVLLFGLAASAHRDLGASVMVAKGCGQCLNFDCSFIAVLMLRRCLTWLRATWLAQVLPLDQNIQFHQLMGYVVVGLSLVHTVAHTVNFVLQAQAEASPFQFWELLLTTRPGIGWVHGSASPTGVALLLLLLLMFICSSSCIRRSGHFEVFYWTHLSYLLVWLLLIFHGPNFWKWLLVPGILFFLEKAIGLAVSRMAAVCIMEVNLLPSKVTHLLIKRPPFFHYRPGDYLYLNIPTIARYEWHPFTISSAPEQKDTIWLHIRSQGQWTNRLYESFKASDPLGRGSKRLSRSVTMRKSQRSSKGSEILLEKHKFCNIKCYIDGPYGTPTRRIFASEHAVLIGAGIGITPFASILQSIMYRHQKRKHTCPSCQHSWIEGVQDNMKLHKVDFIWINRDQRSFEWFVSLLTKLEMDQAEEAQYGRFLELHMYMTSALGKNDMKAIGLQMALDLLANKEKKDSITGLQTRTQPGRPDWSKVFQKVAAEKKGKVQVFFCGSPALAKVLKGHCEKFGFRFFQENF

Sequence of Torsin-1A (Homo sapiens) (O14656 whole entry, looked up): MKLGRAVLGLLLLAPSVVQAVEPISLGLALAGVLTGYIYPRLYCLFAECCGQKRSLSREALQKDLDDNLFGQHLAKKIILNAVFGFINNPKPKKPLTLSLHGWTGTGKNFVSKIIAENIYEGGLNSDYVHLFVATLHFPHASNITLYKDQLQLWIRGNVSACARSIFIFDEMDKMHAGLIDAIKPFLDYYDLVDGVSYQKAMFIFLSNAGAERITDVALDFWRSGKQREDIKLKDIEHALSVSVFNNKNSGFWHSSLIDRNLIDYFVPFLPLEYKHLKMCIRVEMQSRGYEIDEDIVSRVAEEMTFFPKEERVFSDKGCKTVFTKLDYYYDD
Sequence of NADPH oxidase 4 (Homo sapiens) (Q9NPH5 whole entry, looked up): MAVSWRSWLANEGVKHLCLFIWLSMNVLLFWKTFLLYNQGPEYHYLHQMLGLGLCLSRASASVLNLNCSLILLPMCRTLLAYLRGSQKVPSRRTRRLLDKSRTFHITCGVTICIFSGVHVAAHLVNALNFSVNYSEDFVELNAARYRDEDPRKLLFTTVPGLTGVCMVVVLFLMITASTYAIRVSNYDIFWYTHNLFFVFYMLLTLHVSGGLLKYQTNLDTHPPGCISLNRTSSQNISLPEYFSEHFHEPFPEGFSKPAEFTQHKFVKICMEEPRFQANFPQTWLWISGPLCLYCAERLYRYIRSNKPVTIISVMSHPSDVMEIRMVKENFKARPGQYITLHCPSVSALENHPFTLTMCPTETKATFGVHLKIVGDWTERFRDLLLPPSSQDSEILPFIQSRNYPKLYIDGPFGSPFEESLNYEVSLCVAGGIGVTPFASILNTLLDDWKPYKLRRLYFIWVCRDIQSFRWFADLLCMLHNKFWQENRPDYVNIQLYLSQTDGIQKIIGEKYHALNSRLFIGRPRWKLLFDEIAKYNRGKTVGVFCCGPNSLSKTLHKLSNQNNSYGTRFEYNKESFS
Sequence of Streptavidin (Streptomyces avidinii) (P22629 whole entry, looked up): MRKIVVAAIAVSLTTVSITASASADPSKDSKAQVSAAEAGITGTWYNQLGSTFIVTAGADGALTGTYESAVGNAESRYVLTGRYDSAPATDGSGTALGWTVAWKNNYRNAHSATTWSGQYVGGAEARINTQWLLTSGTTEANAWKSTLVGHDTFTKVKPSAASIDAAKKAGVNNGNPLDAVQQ
Sequence of NADPH oxidase 2 (Homo sapiens) (P04839 whole entry, looked up): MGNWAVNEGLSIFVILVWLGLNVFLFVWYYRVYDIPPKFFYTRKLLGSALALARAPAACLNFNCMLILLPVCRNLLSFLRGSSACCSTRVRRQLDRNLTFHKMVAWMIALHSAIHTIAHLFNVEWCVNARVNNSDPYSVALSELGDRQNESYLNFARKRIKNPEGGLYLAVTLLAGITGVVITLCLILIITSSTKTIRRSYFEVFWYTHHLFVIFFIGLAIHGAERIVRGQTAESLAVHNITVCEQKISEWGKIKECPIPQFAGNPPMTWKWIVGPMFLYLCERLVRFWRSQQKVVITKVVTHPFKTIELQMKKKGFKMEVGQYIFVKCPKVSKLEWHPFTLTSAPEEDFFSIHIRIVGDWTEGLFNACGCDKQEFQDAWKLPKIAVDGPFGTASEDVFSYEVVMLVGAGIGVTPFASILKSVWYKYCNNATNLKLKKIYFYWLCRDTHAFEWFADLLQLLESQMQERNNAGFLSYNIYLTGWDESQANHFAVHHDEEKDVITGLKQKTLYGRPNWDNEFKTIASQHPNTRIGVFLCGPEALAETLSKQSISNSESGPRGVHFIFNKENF

Regarding `C=C[C@H](C)[C@H](OC(=O)Nc1ccc(SC)cc1)c1ccc(O)c2ccccc12`, the composite z-score in [1] is 0.081; in assay [6], -0.635; in assay [7] it was -0.154; in [8], -0.252; in assay [9] it was -0.0104; in assay [10], 0.73. In [12], this compound registered a composite z-score of -1.01. Also, the z-score in assay [2] was -4.25 (inactive); in [3] it was -0.0275 (inactive); in assay [4], 0.0172 (inactive); in [5], 4.5 (inactive); in assay [11], -1.61 (inactive); in assay [13], 28.9 (active). Moreover, the z-score is 10.2 (active) in assay [14]; 2.13 (inactive) in assay [15]; 0.867 (inactive) in assay [16]; 0.451 in assay [17]; -5.46 (inactive) in assay [18]; -0.825 (inactive) in assay [19]. Moreover, the z-score in assay [20] worked out at 1.76.
As for `C=C(/C(=C/C[C@@H](OC(C)=O)c1ccccc1OCCO)c1cnc2ccccc2c1)C(C)C`, the composite z-score was 0.515 in [1]; -0.02 in assay [6]; 0.167 in [7]; 0.72 in [8]; 0.0714 in [9]; 1.81 in assay [10]. The compound also had a composite z-score in assay [12] of -0.0428. Further, the z-score in assay [2] is -1.35 (inactive); in assay [3], 0.362 (inactive); in assay [4], 10.8 (active); in assay [5] it was 0.982 (inactive); in assay [11], 0.0675 (inactive); in [13] it was 11.6 (active). Moreover, the z-score in [14] was 2.53 (inactive); in [15], 1.82 (inactive); in assay [16], 1.04 (inactive); in assay [17], 0.458; in assay [18], -1.08 (inactive); in assay [19] it was -1.28 (inactive). Also, the z-score in [20] is -1.49.
On to `COc1cc(NN2C(C(O)c3ccc(I)cc3)C=CC3C(=O)N(C)C(=O)C32)cc(OC)c1OC` (stereo not given), for which the composite z-score is 0.212 in assay [1]; -0.105 in [6]; 0.0074 in assay [7]; -0.442 in [8]; 1.42 in assay [9]; -0.441 in assay [10]. In assay [12], the composite z-score stood at 0.125. The z-score in assay [2] is -2.58 (inactive); in assay [3], -0.126 (inactive); in [4], -0.326 (inactive); in assay [5], -0.445 (inactive); in assay [11] it was -0.0511 (inactive); in assay [13], 0.318 (inactive). Moreover, the z-score was 0.168 (inactive) in [14]; 1.59 (inactive) in assay [15]; -0.374 (inactive) in assay [16]; 1.28 in [17]; -2.45 (inactive) in assay [18]; -4.04 (inactive) in assay [19]. The z-score in assay [20] was -2.92.
Take `COCCOC(=O)N1C(=O)[C@@]2(c3cc(C#CC4(O)CCCCCC4)ccc31)[C@H](C(=O)N1CCN(c3ncccn3)CC1)[C@H]1C(=O)O[C@H](c3ccccc3)[C@H](c3ccccc3)N1[C@@H]2c1ccc(O)cc1`: the composite z-score was 0.521 in [1]; -0.0314 in assay [6]; 0.0982 in [7]; 0.553 in [8]; 0.432 in [9]; 0.481 in assay [10]. For the same compound, the composite z-score in assay [12] was found to be 0.63. Further, the z-score in [2] was -1.45 (inactive); in assay [3], 0.148 (inactive); in assay [4] it was -0.375 (inactive); in assay [5] it was 0.505 (inactive); in assay [11], 0.923 (inactive); in [13], 0.71 (inactive). In addition, the z-score in assay [14] is 0.566 (inactive); in assay [15], 0.991 (inactive); in [16], 0.613 (inactive); in assay [17], 0.274; in assay [18], 1.43 (inactive); in assay [19], -1.31 (inactive). In addition, in assay [20], the z-score is 1.49.
Consider `COc1cccc(C[C@H]2C[C@@H](CO[Si](C(C)C)(C(C)C)C(C)C)N3C(=O)[C@]4(C(C)=O)O[C@]23[C@H]2C(=O)N(C)C(=O)[C@H]24)c1`, for which the composite z-score in assay [1] is 0.205; in [6], 0.636; in assay [7], -0.008; in assay [8], 0.0282; in assay [9], 0.611; in [10], 1.09. The same compound yielded a composite z-score in [12] of -0.0713. Besides, the z-score in assay [2] was -4.4 (inactive); in assay [3], 0.0793 (inactive); in assay [4], 1.62 (inactive); in [5], 0.325 (inactive); in [11], -1.09 (inactive); in [13], 4.02 (inactive). The z-score in assay [14] is 0.867 (inactive); in assay [15], -0.382 (inactive); in assay [16], 0.702 (inactive); in [17], -0.267; in assay [18], 0.083 (inactive); in assay [19], 0.451 (inactive). Besides, the z-score in [20] was 0.146.
On to `O=C1CSC(c2cccc([N+](=O)[O-])c2)N1c1ccccc1` (stereo not given), for which the composite z-score in assay [1] is 0.0388; in assay [6] it was -0.545; in [7] it was -0.147; in assay [8], 0.838; in assay [9], 0.153; in assay [10], 0.221. The same compound returned a composite z-score in assay [12] of 0.0163. Moreover, the z-score in assay [2] is -0.735 (inactive); in [3], -0.249 (inactive); in assay [4] it was -0.321 (inactive); in assay [5], -0.567 (inactive); in assay [11], 0.0188 (inactive); in [13], 0.0361 (inactive). Further, the z-score in assay [14] was 0.111 (inactive); in assay [15] it was 0.708 (inactive); in [16], -0.139 (inactive); in [17] it was -0.0619; in assay [18], -0.276 (inactive); in assay [19] it was -0.0621 (inactive). Besides, the z-score in [20] stood at 0.509.
With `CC(C)c1ccc(NN2C(C(O)c3ccccn3)C=CC3C(=O)N(c4ccccc4)C(=O)C32)cc1` (stereo not given), the composite z-score in assay [1] amounted to 1.01; in assay [6], 0.608; in assay [7], 0.46; in [8], 1.55; in [9], 2.09; in assay [10], 1.98. Also, in assay [12], the composite z-score is 0.595. The z-score in [2] is 0.0489 (inactive); in assay [3] it was -0.997 (inactive); in assay [4] it was 0.0501 (inactive); in assay [5], 0.792 (inactive); in assay [11] it was -0.701 (inactive); in assay [13] it was 7.66 (inactive). Further, the z-score is 1.4 (inactive) in [14]; 2.42 (inactive) in assay [15]; 1.64 (inactive) in [16]; -0.336 in [17]; -1.2 (inactive) in assay [18]; -3.57 (inactive) in assay [19]. For the same compound, the z-score in assay [20] was -3.05.
For `CCOC(=O)C1=CCC(c2cccc(Cl)c2)O1` (stereo not given), the composite z-score in [1] is -0.0719; in assay [6], -0.164; in [7], 0.0541; in [8], 0.368; in [9], 0.263; in [10], -0.549. Further, the composite z-score in assay [12] amounted to 0.152. Further, the z-score in [2] is -4.6 (inactive); in assay [3], -1.23 (inactive); in assay [4], -0.471 (inactive); in assay [5], 0.0691 (inactive); in [11], -0.504 (inactive); in assay [13], 14.9 (active). The z-score in [14] is 1.02 (inactive); in assay [15], 0.75 (inactive); in [16], -0.244 (inactive); in assay [17], 1.61; in [18], -4.41 (inactive); in assay [19] it was -1.37 (inactive). In assay [20], the z-score was -3.51.
